# Assay results reported in the supplement of paper PMC7156485.
# System: TDF
# Experiment: cell number relative to DMSO (% of DMSO); higher = more cells (less growth inhibition / toxicity)
# Conditions: concentration: 10 µM; 24 h
# Summary of the method: (§1)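 H1.0 nuclear intensity or cell number is stated as percent of the plate control, based on the median of replicates, and HCC1569 values were smoothed for positional effects. These came from HCC1569 and TDF cells treated with compounds at 10 µM for 24 h at 37 °C in triplicate, then fixed in 3.7% formaldehyde and stained with a rabbit anti-H1.0 antibody, an AlexaFluor 647 secondary and DAPI.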
# 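Wherever H1.0 immunofluorescence intensity relative to DMSO is given: TDF is a line of transformed human dermal fibroblasts of mesenchymal origin.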
# 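Wherever cell number relative to DMSO is given: TDF denotes transformed human dermal fibroblasts of mesenchymal origin.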
row,SMILES,cell number
1,CCC(C)SSc1ncc[nH]1 (stereo unspecified) [2-(sec-butyldisulfanyl)-1H-imidazole],105
2,CS(=O)(=O)CCNCc1ccc(-c2ccc3ncnc(Nc4ccc(OCc5cccc(F)c5)c(Cl)c4)c3c2)o1.Cc1ccc(S(=O)(=O)O)cc1.Cc1ccc(S(=O)(=O)O)cc1 [Lapatinib ditosylate],94.3
3,O=C(NC(CO)C(O)c1ccc([N+](=O)[O-])cc1)C(Cl)Cl (stereo unspecified) [Chloramphenicol],92.2
4,O=C(O)C(=Cc1c(C(=O)O)[nH]c2cc(Cl)cc(Cl)c12)c1ccccc1,109

# System: TDF
# Experiment: H1.0 immunofluorescence intensity relative to DMSO (% of DMSO); higher = stronger H1.0 induction, active = 120 or more
# Conditions: concentration: 10 µM; 24 h
# Summary of the method: as §1
row,SMILES,H1.0 immunofluorescence intensity
1,NCC(O)(CS(=O)(=O)O)c1ccc(Cl)cc1 (stereo unspecified) [2-Hydroxysaclofen],97.7 (inactive)
2,O=C(O)c1ccc(O)c2ncccc12 [8-hydroxy-5-quinolinecarboxylic acid],94.9 (inactive)
3,CCNC(=O)C1OC(n2cnc3c(N)nc(NCCc4ccc(CCC(=O)O)cc4)nc32)C(O)C1O.Cl (stereo unspecified),103 (inactive)
4,COc1ccc2c(c1)c(CC(=O)N1CCOCC1)c(C)n2C(=O)c1ccc(Cl)cc1,94.6 (inactive)
5,NC(=O)N1c2ccccc2C=Cc2ccccc21 [Carbamazepine],92.6 (inactive)
6,COc1cc2c(cc1OC)-c1cc3ccc(OC)c(OC)c3c[n+]1CC2.[Cl-] [Palmatine chloride],96.1 (inactive)
7,O=c1cc(-c2ccc(O)c(O)c2)oc2cc(O)c(C3OC(CO)C(O)C(O)C3O)c(O)c12 (stereo unspecified) [Homoorientin],100 (inactive)
8,"CN(C)c1nc(N)c(C(=O)N=C(N)N)nc1Cl.Cl [5-(N,N-Dimethyl)amiloride hydrochloride]",96.1 (inactive)
9,OCC1=CC(O)C2C=COC(OC3OC(CO)C(O)C(O)C3O)C12 (stereo unspecified) [Aucubin],99.8 (inactive)
10,CC1=NS(=O)(=O)c2cc(Cl)ccc2N1 [Diazoxide],101 (inactive)
11,O=C1NC(=O)C(c2c[nH]c3ccccc23)=C1c1c[nH]c2ccccc12 [Bisindolylmaleimide IV],94.7 (inactive)
12,CCC(NC(C)C)C(O)c1ccc(O)c(O)c1.CS(=O)(=O)O (stereo unspecified) [Isotharine mesylate],92.8 (inactive)
13,O=C1NC(=O)C(=Cc2ccc(-c3ccc(F)cc3O)o2)S1,95.1 (inactive)
14,CN1CCc2cc(Cl)c(O)cc2C(c2ccccc2)C1.Cl (stereo unspecified),88.5 (inactive)
15,CC(=O)C1(O)CCC2C3CCC4=CC(=O)CCC4(C)C3CCC21C (stereo not drawn) [17alpha-hydroxyprogesterone],99 (inactive)
16,CC(C)C(=O)Nc1ccc([N+](=O)[O-])c(C(F)(F)F)c1 [Flutamide],112 (inactive)
17,CC(O)CCCC(O)C=CC1C(O)CC(O)C1CC=CCCCC(=O)O [19(R)-Hydroxy-prostaglandin F2a],93.3 (inactive)
18,O=C(C=Cc1ccc(O)c(O)c1)c1ccc(O)cc1O [Butein],94.3 (inactive)
19,[N-]=[N+]=Nc1ccc(C(=O)CSCC(NC(=O)CCC(N)C(=O)O)C(=O)NCC(=O)O)cc1 (stereo not drawn) [S-(p-Azidophenacyl)glutathione],95.5 (inactive)
20,CCCCCC(O)C=CC=CCC=CC=CC(O)CCCC(=O)O (stereo unspecified),101 (inactive)
21,CCCCC(C)(O)CC=CC1C(O)CC(=O)C1CCCCCCC(=O)OC (stereo unspecified) [Misoprostol],93.2 (inactive)
22,"O=C(O)c1cc(=O)c2c(Cl)cc(Cl)cc2[nH]1 [5,7-Dichlorokynurenic acid]",95.2 (inactive)
23,CC(CCc1ccc(O)cc1)NCCc1ccc(O)c(O)c1.Cl (stereo unspecified) [Dobutamine.HCl],83.4 (inactive)
24,C#CC1(O)CCC2C3CCC4=Cc5oncc5CC4(C)C3CCC21C (stereo unspecified) [Danazol],95.4 (inactive)
25,COC(=O)C(N)Cc1ccc(Cl)cc1.Cl (racemic) [DL-p-Chlorophenylalanine methyl ester hydrochloride],107 (inactive)
26,Cl.N=c1c[n+](N2CCOCC2)[n-]o1 [3-Morpholinosydnonimine hydrochloride],94.1 (inactive)
27,CS(=O)(=O)N1CCN(Cc2cc3nc(-c4cccc5[nH]ncc45)nc(N4CCOCC4)c3s2)CC1,85.3 (inactive)
